In paper PMC7862700, “An all-to-all approach to the identification of sequence-specific readers for epigenetic DNA modifications on cytosine”:

Experiments:
Test in all cases: DAPPL (digital affinity profiling via proximity ligation, sequencing); 10 mM Tris-HCl pH 7.5, 50 mM NaCl, 1 mM DTT, 4% glycerol, room temperature, 30 min; GST-TFs on glutathione beads, 16-mer random dsDNA library, 0.1% formaldehyde crosslink after washing; high values mean tight binding
FLI1 = target: T1, FLI1 (Homo sapiens, UniProt Q01543 1-452); details: protein: recombinant; tags: N-terminal GST; dsDNA, one strand shown
T1 sequence: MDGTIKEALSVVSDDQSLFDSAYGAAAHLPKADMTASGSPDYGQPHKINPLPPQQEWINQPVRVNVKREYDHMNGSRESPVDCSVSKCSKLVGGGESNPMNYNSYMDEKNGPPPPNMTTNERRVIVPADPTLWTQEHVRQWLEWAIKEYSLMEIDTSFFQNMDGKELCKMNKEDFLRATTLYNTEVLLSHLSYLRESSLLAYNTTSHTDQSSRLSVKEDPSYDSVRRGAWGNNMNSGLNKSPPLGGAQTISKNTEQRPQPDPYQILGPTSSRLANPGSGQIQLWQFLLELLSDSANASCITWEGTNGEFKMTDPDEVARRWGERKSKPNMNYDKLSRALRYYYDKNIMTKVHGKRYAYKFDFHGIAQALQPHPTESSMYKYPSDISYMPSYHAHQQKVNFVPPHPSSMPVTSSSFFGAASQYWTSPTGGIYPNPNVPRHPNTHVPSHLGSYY
In short: (§1)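 In yeast, human transcription factors were expressed with a GST fusion, then pulled down on glutathione beads and given DNA barcodes. Pooled with a tag-only sample, they were exposed to 200 nmole of a 16-mer random double-stranded DNA library (Tris/NaCl/DTT/glycerol buffer, room temperature, 30 min), washed, crosslinked with 0.1% formaldehyde, proximity-ligated using BsaI/T4 ligase for 1 h at 37 °C, PCR-amplified and read on an Illumina NextSeq500. Each hexamer's frequency of reads for a factor, divided by the matching frequency for the tag-only sample, gives the binding signal.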

ELK1 = target: T2, ELK1 (Homo sapiens, UniProt P19419 1-428); details: protein: recombinant; tags: N-terminal GST; dsDNA, one strand shown
T2 sequence: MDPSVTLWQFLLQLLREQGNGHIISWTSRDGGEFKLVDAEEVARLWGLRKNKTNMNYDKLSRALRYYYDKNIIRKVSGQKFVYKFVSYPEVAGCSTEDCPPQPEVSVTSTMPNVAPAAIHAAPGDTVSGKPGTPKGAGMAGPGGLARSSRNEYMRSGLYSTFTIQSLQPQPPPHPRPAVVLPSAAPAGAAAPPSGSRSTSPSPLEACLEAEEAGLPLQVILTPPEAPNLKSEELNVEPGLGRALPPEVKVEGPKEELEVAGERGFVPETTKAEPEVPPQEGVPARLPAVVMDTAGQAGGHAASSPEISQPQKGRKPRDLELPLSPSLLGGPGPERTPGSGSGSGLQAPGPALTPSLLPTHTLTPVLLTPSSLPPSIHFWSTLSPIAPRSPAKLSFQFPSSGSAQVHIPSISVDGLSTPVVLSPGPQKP
In short: as §1

GABPA = target: T3, GABPA (Homo sapiens, UniProt Q06546 1-454); details: protein: recombinant; tags: N-terminal GST; dsDNA, one strand shown
T3 sequence: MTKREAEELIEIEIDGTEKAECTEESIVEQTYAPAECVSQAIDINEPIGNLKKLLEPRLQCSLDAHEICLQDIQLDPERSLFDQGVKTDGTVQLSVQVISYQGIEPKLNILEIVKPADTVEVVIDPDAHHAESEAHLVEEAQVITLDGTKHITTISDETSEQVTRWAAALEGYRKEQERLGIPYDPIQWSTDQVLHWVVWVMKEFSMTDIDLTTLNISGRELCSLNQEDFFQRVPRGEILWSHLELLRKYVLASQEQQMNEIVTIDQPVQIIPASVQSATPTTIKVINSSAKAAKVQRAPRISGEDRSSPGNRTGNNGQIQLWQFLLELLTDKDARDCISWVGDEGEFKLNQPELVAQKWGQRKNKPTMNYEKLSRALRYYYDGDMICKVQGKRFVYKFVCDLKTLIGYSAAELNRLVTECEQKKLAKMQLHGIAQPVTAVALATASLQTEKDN
In short: as §1

ERG = target: T4, ERG (Homo sapiens, UniProt P11308 1-479); details: protein: recombinant; tags: N-terminal GST; dsDNA, one strand shown
T4 sequence: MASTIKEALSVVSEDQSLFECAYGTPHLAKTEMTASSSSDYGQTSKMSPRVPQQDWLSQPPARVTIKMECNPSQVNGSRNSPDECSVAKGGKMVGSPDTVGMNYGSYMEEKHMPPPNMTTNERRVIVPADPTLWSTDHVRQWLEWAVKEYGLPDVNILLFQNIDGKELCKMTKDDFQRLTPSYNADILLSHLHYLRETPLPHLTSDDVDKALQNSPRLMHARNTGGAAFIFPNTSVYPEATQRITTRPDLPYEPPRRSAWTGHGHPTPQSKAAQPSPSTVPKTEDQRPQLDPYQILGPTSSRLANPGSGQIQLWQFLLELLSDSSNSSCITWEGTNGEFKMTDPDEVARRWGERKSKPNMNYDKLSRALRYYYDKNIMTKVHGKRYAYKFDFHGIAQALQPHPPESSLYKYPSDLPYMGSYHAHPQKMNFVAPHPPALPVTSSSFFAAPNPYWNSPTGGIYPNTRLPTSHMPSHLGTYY
In short: as §1

ELF1 = ELF1 (Homo sapiens, UniProt P32519 1-619); details: protein: recombinant; tags: N-terminal GST; dsDNA, one strand shown
In short: as §1

EHF = target: T5, EHF (Homo sapiens, UniProt Q9NZC4 1-300); details: protein: recombinant; tags: N-terminal GST; dsDNA, one strand shown
T5 sequence: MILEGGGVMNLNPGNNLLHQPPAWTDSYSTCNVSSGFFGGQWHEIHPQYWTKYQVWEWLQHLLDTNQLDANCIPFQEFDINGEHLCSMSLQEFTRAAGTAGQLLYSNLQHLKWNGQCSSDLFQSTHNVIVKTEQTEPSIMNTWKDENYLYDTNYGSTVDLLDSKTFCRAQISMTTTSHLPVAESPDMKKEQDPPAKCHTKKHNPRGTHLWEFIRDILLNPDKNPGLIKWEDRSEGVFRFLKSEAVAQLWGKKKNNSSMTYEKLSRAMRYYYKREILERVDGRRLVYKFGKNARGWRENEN
In short: as §1

SPI1 = SPI1 (Homo sapiens, UniProt P17947 1-270); details: protein: recombinant; tags: N-terminal GST; dsDNA, one strand shown
In short: as §1

SPIB = SPIB (Homo sapiens, UniProt Q01892 1-262); details: protein: recombinant; tags: N-terminal GST; dsDNA, one strand shown
In short: as §1

ELK3 = target: T6, ELK3 (Homo sapiens, UniProt P41970 1-407); details: protein: recombinant; tags: N-terminal GST; dsDNA, one strand shown
T6 sequence: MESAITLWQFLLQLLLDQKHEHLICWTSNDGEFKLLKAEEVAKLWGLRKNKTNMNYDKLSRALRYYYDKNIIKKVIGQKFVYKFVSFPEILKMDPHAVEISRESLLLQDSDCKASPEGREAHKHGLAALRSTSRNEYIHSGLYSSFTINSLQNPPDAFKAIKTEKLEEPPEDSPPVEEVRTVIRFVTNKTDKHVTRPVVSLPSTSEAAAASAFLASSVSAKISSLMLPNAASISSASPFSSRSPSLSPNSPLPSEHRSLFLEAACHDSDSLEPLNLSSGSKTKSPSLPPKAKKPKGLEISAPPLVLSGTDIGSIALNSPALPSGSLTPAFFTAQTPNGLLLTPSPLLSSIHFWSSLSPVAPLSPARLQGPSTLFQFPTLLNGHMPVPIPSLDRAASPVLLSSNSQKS
In short: as §1

FEV = target: T7, FEV (Homo sapiens, UniProt Q99581 1-238); details: protein: recombinant; tags: N-terminal GST; dsDNA, one strand shown
T7 sequence: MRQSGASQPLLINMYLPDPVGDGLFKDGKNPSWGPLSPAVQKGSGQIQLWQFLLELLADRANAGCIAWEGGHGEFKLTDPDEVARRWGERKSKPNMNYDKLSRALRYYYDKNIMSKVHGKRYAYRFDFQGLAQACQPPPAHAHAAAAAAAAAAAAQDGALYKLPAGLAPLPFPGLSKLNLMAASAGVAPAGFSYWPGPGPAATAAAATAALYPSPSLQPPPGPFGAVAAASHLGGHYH
In short: as §1

ETV5 = ETV5 (Homo sapiens, UniProt P41161 1-510); details: protein: recombinant; tags: N-terminal GST; dsDNA, one strand shown
In short: as §1

HSF1 = HSF1 (Homo sapiens, UniProt Q00613 1-529); details: protein: recombinant; tags: N-terminal GST; chain copies: 3; dsDNA, one strand shown
In short: as §1

SPIC = target: T8, SPIC (Homo sapiens, UniProt Q8N5J4 1-248); details: protein: recombinant; tags: N-terminal GST; dsDNA, one strand shown
T8 sequence: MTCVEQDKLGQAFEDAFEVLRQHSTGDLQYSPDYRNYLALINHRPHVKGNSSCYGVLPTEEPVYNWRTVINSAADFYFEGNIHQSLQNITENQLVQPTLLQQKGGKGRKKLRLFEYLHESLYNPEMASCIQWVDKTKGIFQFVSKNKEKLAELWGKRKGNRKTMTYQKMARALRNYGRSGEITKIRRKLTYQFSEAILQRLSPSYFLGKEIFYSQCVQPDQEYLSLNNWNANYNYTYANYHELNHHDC
In short: as §1

ELF4 = ELF4 (Homo sapiens, UniProt Q99607 1-663); details: protein: recombinant; tags: N-terminal GST; dsDNA, one strand shown
In short: as §1

ELK4 = target: T9, ELK4 (Homo sapiens, UniProt P28324-2 1-405); details: protein: recombinant; tags: N-terminal GST; dsDNA, one strand shown
T9 sequence: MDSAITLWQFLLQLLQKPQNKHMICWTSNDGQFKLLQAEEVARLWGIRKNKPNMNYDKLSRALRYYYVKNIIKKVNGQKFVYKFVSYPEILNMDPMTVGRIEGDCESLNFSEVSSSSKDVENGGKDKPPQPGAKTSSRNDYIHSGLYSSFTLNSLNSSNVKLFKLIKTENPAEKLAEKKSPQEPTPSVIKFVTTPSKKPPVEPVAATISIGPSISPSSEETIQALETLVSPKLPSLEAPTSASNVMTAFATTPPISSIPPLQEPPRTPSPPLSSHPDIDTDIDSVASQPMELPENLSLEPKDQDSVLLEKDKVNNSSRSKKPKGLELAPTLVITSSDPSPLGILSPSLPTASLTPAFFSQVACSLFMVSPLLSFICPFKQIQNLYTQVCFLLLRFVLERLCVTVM
In short: as §1

ETV2 = target: T10, ETV2 (Homo sapiens, UniProt O00321 1-342); details: protein: recombinant; tags: N-terminal GST; dsDNA, one strand shown
T10 sequence: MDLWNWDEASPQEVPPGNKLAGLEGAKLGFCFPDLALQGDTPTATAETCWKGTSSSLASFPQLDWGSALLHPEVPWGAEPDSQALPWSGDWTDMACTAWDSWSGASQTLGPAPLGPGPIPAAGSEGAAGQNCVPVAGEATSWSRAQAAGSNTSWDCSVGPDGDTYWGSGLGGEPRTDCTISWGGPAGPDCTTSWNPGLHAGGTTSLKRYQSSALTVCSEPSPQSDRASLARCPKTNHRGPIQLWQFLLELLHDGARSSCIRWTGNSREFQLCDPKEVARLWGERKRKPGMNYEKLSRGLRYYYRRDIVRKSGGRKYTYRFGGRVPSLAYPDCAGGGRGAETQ
In short: as §1

ELF3 = target: T11, ELF3 (Homo sapiens, UniProt P78545 1-371); details: protein: recombinant; tags: N-terminal GST; dsDNA, one strand shown
T11 sequence: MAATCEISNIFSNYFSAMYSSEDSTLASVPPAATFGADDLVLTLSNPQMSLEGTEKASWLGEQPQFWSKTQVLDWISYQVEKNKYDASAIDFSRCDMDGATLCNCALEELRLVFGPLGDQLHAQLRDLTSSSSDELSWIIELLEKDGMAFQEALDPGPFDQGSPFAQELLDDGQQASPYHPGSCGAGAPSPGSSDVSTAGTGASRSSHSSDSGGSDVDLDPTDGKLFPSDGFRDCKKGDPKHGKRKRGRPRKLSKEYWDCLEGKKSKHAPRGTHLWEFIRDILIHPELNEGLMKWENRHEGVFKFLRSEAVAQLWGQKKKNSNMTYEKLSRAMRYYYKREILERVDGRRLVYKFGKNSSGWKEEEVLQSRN
In short: as §1

CRX = CRX (Homo sapiens, UniProt O43186 1-299); details: protein: recombinant; tags: N-terminal GST; dsDNA, one strand shown
In short: as §1

ETV1 = ETV1 (Homo sapiens, UniProt P50549 1-477); details: protein: recombinant; tags: N-terminal GST; dsDNA, one strand shown
In short: as §1

ETV5, sequence (P41161 whole entry): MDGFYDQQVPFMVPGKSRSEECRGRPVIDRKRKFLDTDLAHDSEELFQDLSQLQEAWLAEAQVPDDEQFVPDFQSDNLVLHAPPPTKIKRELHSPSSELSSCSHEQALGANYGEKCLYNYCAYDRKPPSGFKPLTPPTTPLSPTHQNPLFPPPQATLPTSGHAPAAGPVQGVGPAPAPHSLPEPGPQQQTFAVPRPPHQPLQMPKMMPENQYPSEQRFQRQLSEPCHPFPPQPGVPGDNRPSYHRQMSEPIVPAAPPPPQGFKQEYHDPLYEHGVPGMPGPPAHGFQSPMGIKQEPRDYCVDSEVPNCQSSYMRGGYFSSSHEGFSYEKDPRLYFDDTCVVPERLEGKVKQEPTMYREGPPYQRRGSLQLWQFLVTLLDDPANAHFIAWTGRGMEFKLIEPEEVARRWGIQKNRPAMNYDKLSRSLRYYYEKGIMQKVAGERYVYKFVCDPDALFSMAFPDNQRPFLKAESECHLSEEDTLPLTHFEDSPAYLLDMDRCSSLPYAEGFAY
CRX, sequence (O43186 whole entry): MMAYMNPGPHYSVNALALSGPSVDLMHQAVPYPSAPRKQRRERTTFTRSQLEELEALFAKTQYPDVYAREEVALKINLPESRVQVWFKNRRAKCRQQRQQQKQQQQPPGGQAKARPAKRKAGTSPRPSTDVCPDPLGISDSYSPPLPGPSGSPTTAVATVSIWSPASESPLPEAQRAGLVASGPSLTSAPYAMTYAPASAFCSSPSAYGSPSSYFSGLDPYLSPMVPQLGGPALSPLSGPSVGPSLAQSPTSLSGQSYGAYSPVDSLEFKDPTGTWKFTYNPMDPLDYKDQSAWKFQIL
ETV1, sequence (P50549 whole entry): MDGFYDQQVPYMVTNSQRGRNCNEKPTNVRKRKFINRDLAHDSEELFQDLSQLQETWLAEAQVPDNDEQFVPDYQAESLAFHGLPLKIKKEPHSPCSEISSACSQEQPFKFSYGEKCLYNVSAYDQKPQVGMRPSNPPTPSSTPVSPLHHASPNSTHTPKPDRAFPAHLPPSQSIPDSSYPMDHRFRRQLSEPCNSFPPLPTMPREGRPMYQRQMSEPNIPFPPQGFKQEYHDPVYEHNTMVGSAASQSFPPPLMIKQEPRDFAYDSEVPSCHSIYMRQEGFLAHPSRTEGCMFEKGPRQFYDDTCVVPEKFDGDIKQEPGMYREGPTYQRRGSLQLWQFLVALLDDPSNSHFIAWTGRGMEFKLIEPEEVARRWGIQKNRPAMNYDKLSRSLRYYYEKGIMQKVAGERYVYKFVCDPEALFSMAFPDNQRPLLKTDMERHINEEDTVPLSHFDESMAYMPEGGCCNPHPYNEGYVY
ELF4, sequence (Q99607 whole entry): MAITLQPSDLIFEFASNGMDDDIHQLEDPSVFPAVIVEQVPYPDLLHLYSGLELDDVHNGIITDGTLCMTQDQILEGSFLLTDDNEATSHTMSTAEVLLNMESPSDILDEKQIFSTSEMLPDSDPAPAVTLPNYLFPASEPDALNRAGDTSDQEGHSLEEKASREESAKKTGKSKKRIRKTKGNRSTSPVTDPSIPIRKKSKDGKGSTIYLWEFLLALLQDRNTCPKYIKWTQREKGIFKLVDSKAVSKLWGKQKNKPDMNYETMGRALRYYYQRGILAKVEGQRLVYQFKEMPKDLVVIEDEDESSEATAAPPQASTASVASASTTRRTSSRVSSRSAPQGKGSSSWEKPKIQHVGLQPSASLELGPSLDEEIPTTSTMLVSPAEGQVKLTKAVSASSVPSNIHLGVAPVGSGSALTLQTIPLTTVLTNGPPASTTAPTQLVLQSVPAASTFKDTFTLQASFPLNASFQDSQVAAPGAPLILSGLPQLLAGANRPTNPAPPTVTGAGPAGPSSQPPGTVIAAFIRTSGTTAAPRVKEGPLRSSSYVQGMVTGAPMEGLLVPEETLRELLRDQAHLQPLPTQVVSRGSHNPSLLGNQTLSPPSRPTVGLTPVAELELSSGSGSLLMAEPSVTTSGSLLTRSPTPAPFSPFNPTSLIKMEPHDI
HSF1, sequence (Q00613 whole entry): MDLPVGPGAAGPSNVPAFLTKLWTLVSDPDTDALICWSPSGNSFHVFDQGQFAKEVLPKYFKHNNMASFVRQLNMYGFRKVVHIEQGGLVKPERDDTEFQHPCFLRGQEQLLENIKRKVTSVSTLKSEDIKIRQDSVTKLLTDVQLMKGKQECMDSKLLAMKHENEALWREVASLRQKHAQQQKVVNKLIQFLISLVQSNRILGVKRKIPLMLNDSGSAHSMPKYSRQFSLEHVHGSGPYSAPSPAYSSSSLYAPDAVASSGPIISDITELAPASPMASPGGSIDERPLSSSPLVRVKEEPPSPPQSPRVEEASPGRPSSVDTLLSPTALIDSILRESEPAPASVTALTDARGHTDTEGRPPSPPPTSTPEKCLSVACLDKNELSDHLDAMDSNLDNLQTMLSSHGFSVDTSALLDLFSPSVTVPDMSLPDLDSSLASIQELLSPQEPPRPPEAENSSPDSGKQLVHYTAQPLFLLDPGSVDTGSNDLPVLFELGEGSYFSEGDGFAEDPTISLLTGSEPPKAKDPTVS
SPIB, sequence (Q01892 whole entry): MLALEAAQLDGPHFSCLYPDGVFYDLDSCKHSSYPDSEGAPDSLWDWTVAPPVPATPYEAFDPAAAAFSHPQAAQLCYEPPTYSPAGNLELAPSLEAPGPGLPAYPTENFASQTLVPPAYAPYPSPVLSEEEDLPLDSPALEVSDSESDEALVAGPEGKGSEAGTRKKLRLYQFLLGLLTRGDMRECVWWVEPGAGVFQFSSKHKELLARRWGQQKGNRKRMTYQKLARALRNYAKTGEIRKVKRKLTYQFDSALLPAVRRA
ELF1, sequence (P32519 whole entry): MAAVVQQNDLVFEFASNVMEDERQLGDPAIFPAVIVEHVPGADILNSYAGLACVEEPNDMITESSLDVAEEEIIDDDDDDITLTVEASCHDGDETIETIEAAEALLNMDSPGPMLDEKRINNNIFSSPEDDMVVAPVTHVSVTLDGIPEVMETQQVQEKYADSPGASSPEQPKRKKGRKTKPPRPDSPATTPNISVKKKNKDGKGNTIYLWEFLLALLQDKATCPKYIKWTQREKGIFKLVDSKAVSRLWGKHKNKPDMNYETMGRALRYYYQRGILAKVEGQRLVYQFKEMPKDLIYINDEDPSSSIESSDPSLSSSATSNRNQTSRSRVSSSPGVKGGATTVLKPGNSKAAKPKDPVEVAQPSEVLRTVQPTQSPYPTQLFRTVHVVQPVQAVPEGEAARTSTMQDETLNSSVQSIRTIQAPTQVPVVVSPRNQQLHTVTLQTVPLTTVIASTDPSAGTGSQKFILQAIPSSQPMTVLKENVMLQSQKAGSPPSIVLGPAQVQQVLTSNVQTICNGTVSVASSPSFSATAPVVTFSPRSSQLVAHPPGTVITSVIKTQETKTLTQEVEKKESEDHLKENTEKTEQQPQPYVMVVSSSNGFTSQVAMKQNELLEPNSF

Sequence: GCCTAA
- binding signal (FLI1): 1.22 fold enrichment (6-mer frequency, TF over GST control)
- binding signal (ELK1): 1.17 fold enrichment (6-mer frequency, TF over GST control)
- binding signal (GABPA): 1.14 fold enrichment (6-mer frequency, TF over GST control)
- binding signal (ERG): 1.24 fold enrichment (6-mer frequency, TF over GST control)
- binding signal (ELF1): 1.22 fold enrichment (6-mer frequency, TF over GST control)
- binding signal (EHF): 1.28 fold enrichment (6-mer frequency, TF over GST control)
- binding signal (SPI1): 1.11 fold enrichment (6-mer frequency, TF over GST control)
- binding signal (SPIB): 1.23 fold enrichment (6-mer frequency, TF over GST control)
- binding signal (ELK3): 1.19 fold enrichment (6-mer frequency, TF over GST control)
- binding signal (FEV): 1.21 fold enrichment (6-mer frequency, TF over GST control)
- binding signal (ETV5): 1.19 fold enrichment (6-mer frequency, TF over GST control)
- binding signal (HSF1): 1.38 fold enrichment (6-mer frequency, TF over GST control)
- binding signal (SPIC): 1.35 fold enrichment (6-mer frequency, TF over GST control)
- binding signal (ELF4): 1.25 fold enrichment (6-mer frequency, TF over GST control)
- binding signal (ELK4): 1.25 fold enrichment (6-mer frequency, TF over GST control)
- binding signal (ETV2): 1.19 fold enrichment (6-mer frequency, TF over GST control)
- binding signal (ELF3): 1.35 fold enrichment (6-mer frequency, TF over GST control)
- binding signal (CRX): 1.84 fold enrichment (6-mer frequency, TF over GST control)
- binding signal (ETV1): 1.22 fold enrichment (6-mer frequency, TF over GST control)
